Results filed as inconclusive are left out. Where a call stands in place of a potency, no number is given. Calls of active or inactive are those of the source. Calls come from the whole dose curve; as a rule, active = well fitted inhibition curve with a large enough effect; inconclusive = small, poorly fitted or top-dose-only effect; inactive = flat fitted curve, though single readings scatter.
System: DFO2036
Assay: qHTS profiling for inhibitors of Plasmodium falciparum proliferation (AID 504749); note: nearly all actives have a fitted effect of over 60% in size
Details: P. falciparum in erythrocytes, SYBR Green DNA, 72 h; series mostly up to 12.8 µM
Source text: NIH National Institute of Allergy and Infectious Diseases [NIAID] NIH Chemical Genomics Center [NCGC] MLPCN Grant: None Assay Provider: Xinzhuan Su, NIAID NCGC Assay Overview: Plasmodium falciparum is a virulent malarial parasite that kills 1-2 million people worldwide each year. Transmitted by mosquitoes, the sporozoite form of the parasite enters the blood stream to infect hepatocytes, where they become merozoites that infect red blood cells (erythrocytes). Within erythrocytes, merozoites begin a […] cycle of growth and division, after which the parasite is released to infect new red blood cells. Gametocytes, which form within erythrocytes as well, circulate in the bloodstream and are ingested by the mosquito, thereby completing the life cycle. To profile malarial isolates for differential chemical responses and to identify inhibitors of malarial growth, an assay that measures P. falciparum growth and replication within erythrocytes was employed. This assay uses a DNA binding fluorescent dye (SYBR Green) to detect parasite DNA following cell lysis. Because mature erythrocytes lack DNA, only Plasmodium-derived DNA is detected.
NCGC Assay Protocol Summary: The SYBR Green viability assay was adapted from a method described previously (Plouffe et al., 2008). For screening 3 ul culture medium was dispensed into 1536 well black clear bottom plates (Aurora Biotechnologies) using a Multidrop Combi (Thermo Fisher Scientific Inc.), 23 nL compounds in DMSO were added by a pin tool (Kalypsys), and 5 ul of erythrocytes infected with P. falciparum (0.3% parasitemia, 2.5% hematocrit final concentration) were added. The plates were incubated at 37 C in a humidified incubator in 5% CO2 for 72 h, and 2 ul lysis buffer (20 mM Tris HCl, 10 mM EDTA, 0.16% saponin, 1.6% triton X, 10X SYBR Green I supplied as 10,000X […] by Invitrogen) was added to each well. The plates were mixed for 25 sec with gentle shaking and incubated overnight at room temperature in the dark. The following morning, fluorescence intensity at 485(14) nm excitation and 535(25) nm emission wavelengths was measured on an EnVision (Perkin Elmer) plate reader. Plate reads were normalized relative to the control inhibitor (0.29 uM artemisinin) and vehicle (DMSO) wells present on each plate and then corrected by an algorithm using vehicle-only control plates at the beginning and end of the compound plate stack.
Potency is the fitted concentration of half-maximal effect.

Row | SMILES | Potency
1 | CC(=O)OCC(=O)[C@@]1(O)[C@H](C)C[C@@H]2[C@H]3CCC4=CC(=O)C=C[C@]4(C)[C@]3(F)[C@@H](O)C[C@@]21C | inactive
2 | Cc1cccc(CN2CCN([C@@H](c3ccccc3)c3ccc(Cl)cc3)CC2)c1 | inactive
3 | Cc1ncc([N+](=O)[O-])n1C[C@H](O)CCl | inactive
4 | NC(=O)c1ccc[n+]([C@@H]2O[C@H](COP(=O)([O-])OP(=O)(O)OC[C@H]3O[C@@H](n4cnc5c(N)ncnc54)[C@@H](O)[C@@H]3O)[C@@H](O)[C@@H]2O)c1 | inactive
5 | O=C(Nc1ccccc1)OC[C@H](CN1CCCCC1)OC(=O)Nc1ccccc1 | inactive
6 | C=CCN1C(=CCO)[C@H]2C[C@H]3[C@@H]1CC[C@@]31c3ccccc3N3C=C4[C@@H]5N(/C=C/2[C@H]31)c1ccccc1[C@]51CC[C@H]2[C@H]1C[C@@H]4/C(=C/CO)N2CC=C | inactive
7 | OCC1O[C@H](OC2C(CO)O[C@@](O)(CO)C2O)C(O)C(O)C1O (stereo not given in full) | inactive
8 | CCC(C)C(=O)OC1CCC=C2C=CC(C)C(CCC3CC(O)CC(=O)O3)[C@@H]21 (stereo not given in full) | inactive
9 | CC[C@H](CO)NCCN[C@@H](CC)CO | inactive
10 | CCc1c(C)[nH]c2c1C(=O)[C@H](CN1CCOCC1)CC2 | inactive
11 | CN(C)CCCOC1C(C(O)CO)OC2OC(C)(C)O[C@@H]21 (stereo not given in full) | inactive
12 | CC(=O)[C@]1(O)CCC2C3C=C(Cl)C4=CC(=O)C5CC5[C@@]4(C)C3CC[C@]21C (stereo not given in full) | inactive
13 | CO[C@]12C(COC(N)=O)C3=C(C(=O)C(C)=C(N)C3=O)N1CC1NC12 (stereo not given in full) | 0.316 µM (active)
14 | COc1cc2nc(N3CCN(C(=O)[C@@H]4CCCO4)CC3)nc(N)c2cc1OC | inactive
15 | N[C@@H]1C(O)OC(CO)C(O)C1O (stereo not given in full) | inactive
16 | CO[C@]1(NC(=O)C2SC(=C(C(N)=O)C(=O)O)S2)C(=O)N2C(C(=O)O)=C(CSc3nnnn3C)CS[C@H]21 (stereo not given in full) | inactive
17 | CCC(CCC(C)C1CCC2C3CC=C4CC(O)CC[C@@]4(C)C3CC[C@@]12C)C(C)C (stereo not given in full) | inactive
18 | NC[C@@H]1O[C@H](O[C@@H]2[C@H](O[C@@H]3O[C@H](CO)[C@@H](O)[C@@H]3O)[C@@H](O)[C@@H](N)C[C@H]2N)[C@@H](N)[C@H](O)[C@@H]1O | inactive
19 | CCC(C)C(=O)OC1CC(O)C=C2C=CC(C)C(CCC(O)CC(O)CC(=O)O)C21 (stereo not given) | inactive
20 | O=C1O[C@@H]([C@@H](O)CO)[C@@H](O)[C@H]1O | inactive

Row | SMILES | Potency
21 | CCC(C)(C)C(=O)O[C@@H]1C[C@H](C)C=C2C=C[C@H](C)[C@@H](CC[C@H]3C[C@@H](O)CC(=O)O3)[C@H]21 | inactive
22 | Cc1cccc(C)c1NC(=O)[C@H](C)N | inactive
23 | O=C1OC(CO)C(O)C(O)C1O (stereo not given) | inactive
24 | Clc1ccc([C@H](Cn2ccnc2)OCc2c(Cl)cccc2Cl)c(Cl)c1 | 3.55 µM (active)
25 | CCN[C@@H]1CN(CCCOC)S(=O)(=O)c2sc(S(N)(=O)=O)cc21 | inactive
26 | CCCC(=O)O[C@]1(C(=O)CO)CCC2[C@@H]3CCC4=CC(=O)CC[C@]4(C)C3C(O)C[C@]21C (stereo not given in full) | inactive
27 | COc1c(O[C@H]2O[C@@H](CO)[C@@H](O)[C@@H](O)[C@@H]2O)cc2c(c1OC)-c1ccc(SC)c(=O)cc1[C@H](NC(C)=O)CC2 | inactive
28 | C[C@H]1CS(=O)(=O)CCN1/N=C\c1ccc([N+](=O)[O-])o1 | inactive
29 | CC(C)(C)NC[C@H](O)COc1cccc2c1C[C@@H](O)[C@@H](O)C2 | inactive
30 | C[C@H](O)Cn1cnc2c1c(=O)n(C)c(=O)n2C | inactive
31 | COc1ccc(C[C@@](C)(N)C(=O)O)cc1OC | inactive
32 | CC(=O)O[C@H]1C[C@@]2(C)[C@H](C[C@@H](O)[C@H]3[C@@]4(C)CC[C@@H](O)[C@@H](C)[C@H]4CC[C@@]32C)C1=C(CCC=C(C)C)C(=O)O | inactive
33 | C[C@@H]1Cc2ccccc2N1NC(=O)c1ccc(Cl)c(S(N)=O)c1 (stereo not given in full) | inactive
34 | NC[C@@H]1O[C@H](O[C@H]2[C@H](O)[C@H](O[C@@H]3O[C@H](CO)[C@@H](O)[C@H](N)[C@@H]3O)[C@@H](N)C[C@H]2N)[C@@H](O)[C@H](O)[C@@H]1O | inactive
35 | NC(CCC(=O)N[C@@H](CS)C(=O)NCC(=O)O)C(=O)O (stereo not given in full) | 6.31 µM (active)
36 | CC(=O)N(C[C@@H](C)C(=O)O)c1c(I)cc(I)c(N)c1I | inactive
37 | CC=C(/C(=C/C)c1ccc(O)cc1)c1ccc(O)cc1 | inactive
38 | CCCC[C@H](CC)CN1CN(C[C@@H](CC)CCCC)CC(C)(N)C1 | inactive
39 | Cc1onc(-c2ccccc2Cl)c1C(=O)N[C@H]1C(=O)N2[C@H]1SC(C)(C)[C@H]2C(=O)O | inactive
40 | CC[C@@]12CCCN3CCc4c(n(c5ccccc45)[C@](O)(C(=O)OC)C1)C32 (stereo not given in full) | inactive
